High-throughput results from PubChem.
HCV inh – qHTS Assay for Inhibitors of Hepatitis C Virus (HCV) | Huh7.5.1 HCVcc-Cre infection, luciferase reporter, 44 h | Potency, µM (highest dose often 41.8 µM), inactives show at the highest dose activity change, negative = inhibition, actives largely listed as inhibitors | 340,000 tested, 3.4% active | AID 651820, 2012
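After 44 h co-culture of compound, cells and HCVcc-Cre (~0.5 moi), substrate is added for 15 min at room temperature and luciferase measured over 15 sec. Cells were seeded at 1,000/well and pre-cultured 4 h.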
AMA1 RON2 block – qHTS for Inhibitors of AMA1-RON; Towards Development of Antimalarial Drug Lead: Primary Screen | AlphaScreen AMA1-biotinylated RON2 peptide binding | Potency, µM (highest dose often 58.2 µM), inactives show top-dose activity change, negative = inhibition, usual class: inhibitors | 360,000 tested, 0.2% active;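 further: 0% = vehicle wells and -100% = peptide control; nearly all actives have a fitted effect of over 45% in size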
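AMA1 (3D7) with his tag at 25 nM final met compounds first, then biotinylated RON2 peptide at 25 nM; detection used donor plus acceptor beads, 10 µg/mL apiece, read by AlphaScreen after 30 min at room temperature.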
AmpC inh detg – qHTS Inhibitors of AmpC Beta-Lactamase (assay with detergent) | AID 485294, 2010 | 370,000 tested, 0.041% active | Potency, µM (titrated, usually from 114 µM), without a hit: top-dose activity change, negative = inhibition, actives largely listed as inhibitors | AmpC hydrolysis of nitrocefin, absorbance 480 nm, 0.01% Triton;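 further: 0% = no-compound wells and -100% = no-enzyme wells; nearly all actives have a fitted effect of over 25% in size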
Target sequence (P00811 whole entry, looked up): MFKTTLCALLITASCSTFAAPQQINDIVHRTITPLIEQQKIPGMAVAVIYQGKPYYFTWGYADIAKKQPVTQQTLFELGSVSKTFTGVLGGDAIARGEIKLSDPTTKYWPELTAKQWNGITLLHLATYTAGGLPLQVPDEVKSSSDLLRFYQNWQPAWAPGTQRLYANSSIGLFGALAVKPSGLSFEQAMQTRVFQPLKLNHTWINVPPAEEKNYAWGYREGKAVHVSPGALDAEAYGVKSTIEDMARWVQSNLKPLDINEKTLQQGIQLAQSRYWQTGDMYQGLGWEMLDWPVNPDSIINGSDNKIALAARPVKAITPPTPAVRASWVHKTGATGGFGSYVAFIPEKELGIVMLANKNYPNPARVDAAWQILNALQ
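AmpC (5.3 nM in the dispensed reagent) in 20 mM phosphate pH 7.0 with 0.01% (detergent screen) or 0.0001% Triton X-100 was preincubated with compounds for 15 min at room temperature. Nitrocefin was then added from an 800 uM solution, and hydrolysis was followed at 480 nm.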
Pf growth 96h – Primary qHTS for delayed death inhibitors of the malarial parasite plastid, 96 hour incubation. P. falciparum luciferase reporter growth, 96 h. Potency, µM (series often up to 28.7 µM), for the others: at the highest dose activity change, negative = inhibition, most hits filed as inhibitors. 320,000 tested, 6.9% active
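Two-generation exposure (96 h) targets delayed-death phenotype. Reporter parasites carrying integrated firefly luciferase, in red cells at 2% hematocrit and 0.05% parasitemia final, kept at 37 C, 5% CO2; luminescence loss indicates inhibition.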
AmpC inh no detg – qHTS Inhibitors of AmpC Beta-Lactamase (assay without detergent); P00811; AmpC nitrocefin hydrolysis, absorbance 480 nm, 0.0001% Triton; Potency, µM (series often up to 57.1 µM), inactives show top-dose activity change, negative = inhibition, hits mostly inhibitors; 330,000 tested, 0.52% active; AID 485341, 2010;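 further: plate controls were no compound for no effect and no enzyme for full effect; nearly all actives have a fitted effect of over 20% in size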
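AmpC (5.3 nM in the dispensed reagent) in 20 mM phosphate pH 7.0 with 0.01% (detergent screen) or 0.0001% Triton X-100 was preincubated with compounds for 15 min at room temperature. Nitrocefin was then added from an 800 uM solution, and hydrolysis was followed at 480 nm.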
Pf growth 48h – Primary qHTS for delayed death inhibitors of the malarial parasite plastid, 48 hour incubation | P. falciparum luciferase growth in erythrocytes, 48 h | Potency, µM (top dose mostly 28.7 µM), for the others: top-dose activity change, negative = inhibition, hits mostly inhibitors | 310,000 tested, 5.9% active
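Compounds are pin-transferred into medium, infected erythrocytes (2% hematocrit, 0.1% parasitemia final) are added, and plates sit one parasite generation at 37 C in 5% CO2. Detection reagent is then added and luminescence measured.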
Starred values were filed as active, the others as inactive; ? = inconclusive; · = not tested or not shown; [ ] = dose if it differs, or a comment. Most compounds without a hit are left out; they make up all but 11% or so of the library. The call rests on the fitted dose curve; in most records, active means well fitted curve in the direction sought with a large enough effect; inconclusive means small, poorly fitted or top-dose-only effect, or another doubt; inactive means no such curve, though single readings can be large; an effect the other way counts as inactive or inconclusive. Unless noted, on the % scale 0 is the no-effect control and ±100 the full control effect; potency means the concentration at half of the fitted maximal effect.

SMILES | HCV inh | AMA1 RON2 block | AmpC inh detg | Pf growth 96h | AmpC inh no detg | Pf growth 48h
COc1ccc(OC)c(-n2c(=O)[nH]c3cc(C(=O)NCCc4ccc(OC)c(OC)c4)ccc3c2=O)c1 | · | · | 4% | · | · | ·
CCN(Cc1ccc(Cl)s1)C(=O)c1cccc(OCc2c(C)noc2C)c1 | ? | 10%[11.6 µM] | · | · | 38% | ·
Cn1c(N)c(C(=O)COC(=O)/C=C/c2cccc(F)c2)c(=O)n(C)c1=O | 24% | 20%[11.6 µM] | 6% | -83% | -9% | 12µM*
CCCCNS(=O)(=O)c1ccc2c(c1)oc(=O)n2CC(=O)OCC | 6% | -9% | -13% | ? | -3% | ·
CN(C)S(=O)(=O)c1cccc(C(=O)Nc2ccc(N3CCOCC3)cc2)c1 | ? | -4% | -9% | 20% | -15% | 1%
CCN(CCNC(=O)C1CCN(S(=O)(=O)c2cccc3nsnc23)CC1)c1ccccc1 | -23% | -3% | 5% | 49% | 30% | ?
Cc1ccc(OCc2nnc(SCC(=O)Nc3cccc4ccccc34)n2-c2ccccc2)cc1 | ? | -7% | -1% | 13µM* | -19% | ?
CCc1ccc(CN(C)CC(=O)Nc2ccc(S(=O)(=O)N3CCOCC3)cc2)cc1 | -16% | -6% | -11% | ? | 99% | 10µM*
Cc1ccccc1CCNC(=O)C1CCN(S(=O)(=O)c2ccc3c(ccn3C)c2)CC1 | · | · | 5% | · | · | ·
CCN(CC)CCCNC(=O)c1oc2c(c1C)-c1nn(Cc3ccc(Cl)cc3)cc1CC2 | · | · | 12% | · | · | ·
CCOC(=O)N1CCN(C(=O)c2ccc3nc4ccc(Cl)cc4c(=O)n3c2)CC1 | -25% | -2% | 3% | ? | -11% | 5%
CCCN(C(=O)c1ccc2c(=O)n3c(nc2c1)CCCCC3)c1cccc(Cl)c1 | · | · | 0% | · | · | ·
Cc1c(Cl)cccc1NC(=O)CSc1nc(=O)n(Cc2cccnc2)c2c1CCC2 | · | · | -1% | · | · | ·
COc1ccc(CCN(C)CCCC(C#N)(c2cc(OC)c(OC)c(OC)c2)C(C)C)cc1OC (centres undefined) | ? | -1% | 0% | 5.2µM* | 121% | 12µM*
CC(=O)CSc1nc2ccc(Nc3nc(N4CCOCC4)nc(N4CCOCC4)n3)cc2s1 | 32µM* | 13% | -9% | 6.6µM* | 111% | ?
COc1ccccc1NS(=O)(=O)c1cc(NC(=O)c2sccc2C)ccc1N1CCOCC1 | ? | 3% | -1% | 12µM* | 2% | ?
CCN1CCN(c2nc3ccccc3nc2C(C#N)C(=O)OCc2ccccc2)CC1 (centres undefined) | -30% | -17% | ? | ? | 108% | 12µM*
Cc1ccc(CNC(=O)CC(C)CC2=NS(=O)(=O)c3ccccc3N2)cc1 (centres undefined) | · | · | -5% | · | · | ·
CCN1C(=O)[C@@H]2[C@@H](c3ccc(-c4ccc(Cl)c(Cl)c4)cc3)N3CCCC[C@@]3(C(=O)OC)[C@@H]2C1=O | 14% | -4% | -8% | ? | -2% | 0%
CC1(C)Cc2cccc(OCC(=O)N3CCN(c4cccc(C(F)(F)F)c4)CC3)c2O1 | ? | 37% | -10% | ? | 137% | ?
CCOc1ccc2nc3c(cc2c1)CN(CCOC)C(=NC)S3 | -5% | -13% | -2% | 2.1µM* | 11% | ?
O=C(c1ccccc1)c1ccc2nc(-c3ccc(NC(=O)c4ccccc4Br)cc3)[nH]c2c1 | 25µM* | -5% | -5% | ? | ? | ?
CCCCCCCCCCCCCCCC[N+](C)(C)Cc1ccccc1 | · | · | · | 3µM* | · | 1.7µM*
